Measured values reported in PubChem BioAssay (EPA / NIEHS).
Active and inactive are the calls of the source. Rule for the calls: active = hit-call score of the fitted dose curve at least 0.9, where 1 is the maximum; inactive = score below 0.9.

Columns and labels:
Conditions in all cases: mRNA level, 48 h; actives raise or lower the signal
[1] = read-out: JUN Transcription Factor, JUN (gene 3725); assay: LTEA_HepaRG_JUN: Life Technologies and Expression Analysis (LTEA) Assay for JUN Transcription Factor using HepaRG (AID 2283513)
Method in brief: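 Human HepaRG liver cells receive test chemicals in 0.5% DMSO for 48 h across an eight-point range topping at 100 uM. Expression changes in JUN are scored in both directions against the DMSO vehicle.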

[2] = read-out: Lipase C (LIPC), LIPC (gene 3990); assay: LTEA_HepaRG_LIPC: Life Technologies and Expression Analysis (LTEA) Assay for Lipase C (LIPC) using HepaRG (AID 2283514)
Method in brief: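 Differentiated human HepaRG cells in serum-free induction medium were exposed in duplicate for 48 h to eight concentrations (top 100 uM, half-log steps, 0.5% DMSO). LIPC mRNA was quantified by TaqMan qRT-PCR, normalized to ACTB, GAPDH and POLR2A, with bidirectional fitting versus DMSO.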

[3] = read-out: Lipoprotein lipase (LPL), LPL (gene 4023); assay: LTEA_HepaRG_LPL: Life Technologies and Expression Analysis (LTEA) Assay for Lipoprotein lipase (LPL) using HepaRG (AID 2283515)
Method in brief: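 Differentiated human HepaRG cells in serum-free induction medium were exposed in duplicate for 48 h to eight half-log concentrations (top 100 uM) in 0.5% DMSO. LPL mRNA was quantified by TaqMan qRT-PCR, normalized to ACTB, GAPDH and POLR2A.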

[4] = read-out: MicroRNA 122 (MIR122), gene 406906; assay: LTEA_HepaRG_MIR122: Life Technologies and Expression Analysis (LTEA) Assay for MicroRNA 122 (MIR122) using HepaRG (AID 2283516); note: the transcript read is the microRNA miR-122
Method in brief: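 HepaRG, 48 h exposure, 8-pt half-log from 100 uM, 0.5% DMSO; TaqMan qRT-PCR; bidirectional fit vs DMSO.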

[5] = read-out: matrix metalloproteinase-10 (MMP10), MMP10 (gene 4319); assay: LTEA_HepaRG_MMP10: Life Technologies and Expression Analysis (LTEA) Assay for matrix metalloproteinase-10 (MMP10) using HepaRG (AID 2283517)
Method in brief: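 HepaRG, collagen I, ~100,000 cells/well; serum-free induction medium; 48 h exposure, duplicate, 8-pt half-log to 100 uM, 0.5% DMSO. Readout: TaqMan qRT-PCR, normalized to ACTB/GAPDH/POLR2A; bidirectional fit vs DMSO.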

[6] = read-out: MYC, MYC (gene 4609); assay: LTEA_HepaRG_MYC: Life Technologies and Expression Analysis (LTEA) Assay for MYC using HepaRG (AID 2283518)
Method in brief: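 Cells are thawed, plated and cultured 48 h, then treated for 48 h with test chemicals (eight half-log concentrations from 100 uM, 0.5% DMSO vehicle). RNA is isolated and MYC expression quantified by qRT-PCR against three housekeeping genes.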

[7] = read-out: matrix metalloproteinase-3 (MMP3), MMP3 (gene 4314); assay: LTEA_HepaRG_MMP3: Life Technologies and Expression Analysis (LTEA) Assay for matrix metalloproteinase-3 (MMP3) using HepaRG (AID 2283519)
Method in brief: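 Differentiated human HepaRG cells, plated 48 h on collagen I, were exposed in duplicate for 48 h in serum-free induction medium to eight half-log concentrations up to 100 uM in 0.5% DMSO. MMP3 mRNA was quantified by TaqMan qRT-PCR, normalised to ACTB, GAPDH and POLR2A.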

[8] = read-out: Paternally Expressed 10 (PEG10), PEG10 (gene 23089); assay: LTEA_HepaRG_PEG10: Life Technologies and Expression Analysis (LTEA) Assay for Paternally Expressed 10 (PEG10) using HepaRG (AID 2283520);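 for AC50: PEG10 transcript by qRT-PCR normalised to ACTB GAPDH and POLR2A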
Method in brief: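 Chemicals tested on HepaRG cells for 48 h, highest concentration 100 uM. PEG10 expression assessed by qRT-PCR relative to DMSO control.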

[9] = read-out: Protein phosphatase 2A (PPP2R4), PTPA (gene 5524); assay: LTEA_HepaRG_PPP2R4: Life Technologies and Expression Analysis (LTEA) Assay for Protein phosphatase 2A (PPP2R4) using HepaRG (AID 2283522)
Method in brief: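 Gene-expression endpoint in HepaRG hepatic cells: 48 h treatment across eight half-log concentrations up to 100 uM in 0.5% DMSO. PPP2R4 mRNA by qRT-PCR, normalized to three endogenous control genes.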

[10] = read-out: Phosphatase and tensin (PTEN), PTEN (gene 5728); assay: LTEA_HepaRG_PTEN: Life Technologies and Expression Analysis (LTEA) Assay for Phosphatase and tensin (PTEN) using HepaRG (AID 2283523)
Method in brief: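 Differentiated human HepaRG cells, plated 48 h then switched to serum-free induction medium, were exposed in duplicate for 48 h to eight half-log concentrations up to 100 uM in 0.5% DMSO. PTEN mRNA measured by TaqMan qRT-PCR, normalized to ACTB/GAPDH/POLR2A, bidirectional fit versus DMSO.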

[11] = read-out: solute carrier (SLC22A1), SLC22A1 (gene 6580); assay: LTEA_HepaRG_SLC22A1: Life Technologies and Expression Analysis (LTEA) Assay for solute carrier (SLC22A1) using HepaRG (AID 2283524)
Method in brief: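 Human HepaRG cells were plated 48 h, switched to serum-free induction medium, then exposed in duplicate for 48 h to 8-point half-log series from 100 uM in 0.5% DMSO. SLC22A1 mRNA measured by qRT-PCR, normalized to ACTB/GAPDH/POLR2A, fitted bidirectionally versus DMSO.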

[12] = read-out: Pyruvate Dehydrogenase Kinase 4 (PDK4), PDK4 (gene 5166); assay: LTEA_HepaRG_PDK4: Life Technologies and Expression Analysis (LTEA) Assay for Pyruvate Dehydrogenase Kinase 4 (PDK4) using HepaRG (AID 2283525)
Method in brief: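 Differentiated human HepaRG cells, pre-cultured 48 h, were exposed in duplicate for 48 h in serum-free induction medium to eight half-log concentrations up to 100 uM in 0.5% DMSO. PDK4 mRNA was quantified by qRT-PCR, normalized to ACTB, GAPDH and POLR2A, bidirectional fitting versus DMSO.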

[13] = read-out: NAD(P)H dehydrogenase [quinone] 1 (NQO1), NQO1 (gene 1728); assay: LTEA_HepaRG_NQO1: Life Technologies and Expression Analysis (LTEA) Assay for NAD(P)H dehydrogenase [quinone] 1 (NQO1) using HepaRG (AID 2283526)
Method in brief: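 Human HepaRG hepatic cells received chemicals for 48 h in serum-free induction medium with 0.5% DMSO, up to 100 uM. Expression was assessed by TaqMan qRT-PCR against housekeeping controls and fitted bidirectionally against DMSO.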

[14] = read-out: succinate dehydrogenase complex iron sulfur subunit B (SDHB), SDHB (gene 6390); assay: LTEA_HepaRG_SDHB: Life Technologies and Expression Analysis (LTEA) Assay for succinate dehydrogenase complex iron sulfur subunit B (SDHB) using HepaRG (AID 2283528)
Method in brief: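 SDHB transcript level read by TaqMan qRT-PCR, housekeeping-normalised (ACTB, GAPDH, POLR2A), after 48 h chemical treatment of plated HepaRG cells; eight concentrations top 100 uM, half-log steps, 0.5% DMSO, duplicates; fitted both directions against DMSO.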

[15] = read-out: Signal transducer and activator of transcription 3 (Homo sapiens) (UniProt P40763); assay: LTEA_HepaRG_STAT3: Life Technologies and Expression Analysis (LTEA) Assay for Signal transducer and activator of transcription (STAT3) using HepaRG (AID 2283529)
Method in brief: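 Differentiated human HepaRG cells in serum-free induction medium were exposed in duplicate for 48 h to eight half-log concentrations up to 100 uM in 0.5% DMSO. STAT3 mRNA was quantified by TaqMan qRT-PCR, normalized to ACTB, GAPDH and POLR2A, and fitted bidirectionally against DMSO.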

[16] = read-out: solute carrier (SLCO1B1), SLCO1B1 (gene 10599); assay: LTEA_HepaRG_SLCO1B1: Life Technologies and Expression Analysis (LTEA) Assay for solute carrier (SLCO1B1) using HepaRG (AID 2283530)
Method in brief: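 Gain or loss of SLCO1B1 mRNA is fitted against the 0.5% DMSO vehicle in human HepaRG liver cells treated 48 h at up to 100 uM in half-log steps. Expression comes from qRT-PCR normalized to endogenous controls.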

[17] = read-out: sulfotransferase 2A1 (SULT2A1), SULT2A1 (gene 6822); assay: LTEA_HepaRG_SULT2A1: Life Technologies and Expression Analysis (LTEA) Assay for sulfotransferase 2A1 (SULT2A1) using HepaRG (AID 2283531)
Method in brief: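 Cells were plated and cultured 48 h, switched to serum-free induction medium, then dosed in duplicate for 48 h (8 concentrations, max 100 uM). RNA was isolated and SULT2A1 expression measured by qRT-PCR; gain or loss of signal fitted relative to DMSO.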

[18] = read-out: Transforming Growth Factor (TGFA), TGFA (gene 7039); assay: LTEA_HepaRG_TGFA: Life Technologies and Expression Analysis (LTEA) Assay for Transforming Growth Factor (TGFA) using HepaRG (AID 2283532)
Method in brief: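 Differentiated human HepaRG cells, plated 48 h then switched to serum-free induction medium, were exposed in duplicate for 48 h to 8-point half-log series from 100 uM in 0.5% DMSO. TGFA mRNA measured by qRT-PCR, normalized to ACTB/GAPDH/POLR2A, bidirectional fit versus DMSO.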

[19] = read-out: Nuclear factor erythroid 2-related factor 2 (Homo sapiens) (UniProt Q16236); assay: LTEA_HepaRG_NFE2L2: Life Technologies and Expression Analysis (LTEA) Assay for Nuclear factor erythroid 2-related factor 2 (NFE2L2) Transcription Factor using HepaRG (AID 2283527)
Method in brief: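 Differentiated human HepaRG cells in serum-free induction medium were exposed for 48 h to eight concentrations (top 100 uM, half-log dilutions, 0.5% DMSO), in duplicate. NFE2L2 mRNA was quantified by TaqMan qRT-PCR, normalized to ACTB, GAPDH and POLR2A, with bidirectional fitting versus DMSO.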

[20] = read-out: Nuclear factor NF-kappa-B p105 subunit (Homo sapiens) (UniProt P19838); assay: LTEA_HepaRG_NFKB1: Life Technologies and Expression Analysis (LTEA) Assay for Nuclear Factor Kappa B Subunit 1 (NFKB1) using HepaRG (AID 2283521)
Method in brief: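 NFKB1 transcript was measured by TaqMan qRT-PCR on Fluidigm arrays, normalised to three housekeeping genes and fitted in both directions against 0.5% DMSO. HepaRG cells were dosed in duplicate for 48 h in serum-free induction medium, eight half-log steps from 100 uM.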

Measured: AC50

Chain of Signal transducer and activator of transcription 3 (Homo sapiens) (P40763 whole entry, looked up): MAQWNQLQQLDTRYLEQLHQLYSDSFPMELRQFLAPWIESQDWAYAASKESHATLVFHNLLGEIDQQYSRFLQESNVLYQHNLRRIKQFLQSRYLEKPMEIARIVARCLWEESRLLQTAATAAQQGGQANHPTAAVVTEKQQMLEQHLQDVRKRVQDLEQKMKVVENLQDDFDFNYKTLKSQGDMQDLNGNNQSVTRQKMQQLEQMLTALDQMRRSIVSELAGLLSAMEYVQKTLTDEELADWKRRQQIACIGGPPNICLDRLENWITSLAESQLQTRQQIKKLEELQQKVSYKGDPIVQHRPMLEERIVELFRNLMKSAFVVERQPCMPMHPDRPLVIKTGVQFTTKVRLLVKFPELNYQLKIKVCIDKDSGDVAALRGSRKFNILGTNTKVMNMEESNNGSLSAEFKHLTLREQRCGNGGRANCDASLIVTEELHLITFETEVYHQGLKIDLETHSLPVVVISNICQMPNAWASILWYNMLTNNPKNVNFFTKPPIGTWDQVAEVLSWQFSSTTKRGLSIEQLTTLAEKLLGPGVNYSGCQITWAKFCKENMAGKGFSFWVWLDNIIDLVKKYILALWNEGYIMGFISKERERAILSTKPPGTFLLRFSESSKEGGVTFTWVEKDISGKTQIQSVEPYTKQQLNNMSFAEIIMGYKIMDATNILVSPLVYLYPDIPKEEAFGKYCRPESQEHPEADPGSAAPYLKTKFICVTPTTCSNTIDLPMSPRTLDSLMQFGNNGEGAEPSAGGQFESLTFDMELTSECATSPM
Chain of Nuclear factor erythroid 2-related factor 2 (Homo sapiens) (Q16236 whole entry, looked up): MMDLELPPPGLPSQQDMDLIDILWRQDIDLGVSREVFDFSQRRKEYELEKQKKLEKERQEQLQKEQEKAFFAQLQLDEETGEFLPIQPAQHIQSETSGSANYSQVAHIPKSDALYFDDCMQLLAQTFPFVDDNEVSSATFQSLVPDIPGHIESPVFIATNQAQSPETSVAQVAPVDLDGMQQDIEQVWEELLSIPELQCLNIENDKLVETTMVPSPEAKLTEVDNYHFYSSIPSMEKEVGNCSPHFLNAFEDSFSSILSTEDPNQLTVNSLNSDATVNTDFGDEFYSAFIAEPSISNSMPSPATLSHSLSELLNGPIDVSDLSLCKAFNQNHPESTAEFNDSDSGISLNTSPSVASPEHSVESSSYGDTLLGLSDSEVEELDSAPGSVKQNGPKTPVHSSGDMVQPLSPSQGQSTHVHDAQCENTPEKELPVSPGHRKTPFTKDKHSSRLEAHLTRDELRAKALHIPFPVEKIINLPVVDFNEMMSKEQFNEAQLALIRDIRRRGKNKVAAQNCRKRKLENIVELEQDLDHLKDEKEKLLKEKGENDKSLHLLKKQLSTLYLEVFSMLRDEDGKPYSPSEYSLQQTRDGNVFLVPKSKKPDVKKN
Chain of Nuclear factor NF-kappa-B p105 subunit (Homo sapiens) (P19838 whole entry, looked up): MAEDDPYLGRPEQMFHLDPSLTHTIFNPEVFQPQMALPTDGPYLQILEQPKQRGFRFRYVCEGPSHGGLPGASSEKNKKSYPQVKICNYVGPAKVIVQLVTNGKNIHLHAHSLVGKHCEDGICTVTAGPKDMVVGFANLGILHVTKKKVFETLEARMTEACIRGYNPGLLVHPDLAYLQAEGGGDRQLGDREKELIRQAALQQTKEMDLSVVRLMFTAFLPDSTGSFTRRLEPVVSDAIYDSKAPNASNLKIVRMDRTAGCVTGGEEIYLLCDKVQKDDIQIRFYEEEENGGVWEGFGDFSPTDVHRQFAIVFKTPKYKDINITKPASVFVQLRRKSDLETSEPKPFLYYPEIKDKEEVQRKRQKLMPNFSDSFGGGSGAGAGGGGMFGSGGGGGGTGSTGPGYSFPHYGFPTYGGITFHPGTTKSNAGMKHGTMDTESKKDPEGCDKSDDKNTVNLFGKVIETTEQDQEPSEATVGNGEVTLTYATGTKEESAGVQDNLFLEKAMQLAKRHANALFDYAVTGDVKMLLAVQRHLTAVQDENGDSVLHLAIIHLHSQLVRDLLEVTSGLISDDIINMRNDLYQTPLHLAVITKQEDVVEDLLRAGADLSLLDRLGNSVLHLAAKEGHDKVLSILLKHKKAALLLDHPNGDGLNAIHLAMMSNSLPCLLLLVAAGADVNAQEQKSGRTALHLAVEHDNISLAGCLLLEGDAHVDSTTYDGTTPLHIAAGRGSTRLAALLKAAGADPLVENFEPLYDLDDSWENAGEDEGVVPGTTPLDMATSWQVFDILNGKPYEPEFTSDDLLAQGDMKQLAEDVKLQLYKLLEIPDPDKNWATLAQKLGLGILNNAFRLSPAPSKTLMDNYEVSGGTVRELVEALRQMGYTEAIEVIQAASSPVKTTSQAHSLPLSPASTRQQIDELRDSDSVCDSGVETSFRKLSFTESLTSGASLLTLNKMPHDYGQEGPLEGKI

CC(C)c1nnc2ccc(-c3ocnc3-c3cc(F)ccc3F)cn12
active: [2] 83.4 µM | [4] 50 µM | [7] 7.09 µM | [11] 15.4 µM | [16] 50 µM | [17] 94 µM
not listed: [19] | [20]
inactive: all other assays above

Cc1ncc([C@@H](CCCCCCc2ccc3c(n2)NCCC3)CC(=O)O)cn1
active: [3] 0.382 µM | [7] 0.145 µM | [12] 0.317 µM
not listed: [20]
inactive: all other assays above

COc1cc(C(C)C)c2c(c1)S(=O)(=O)N(COc1cc(=O)n3cccc(OCCN4CCCCC4)c3n1)C2=O
inactive: [1] | [6] | [20] | [9] | [12] | [13] | [14] | [15] | [18]
active: [3] 21.2 µM | [4] 23.4 µM | [5] 21.1 µM | [7] 19.7 µM | [8] 19.5 µM | [10] 22.6 µM | [11] 20.8 µM | [19] 22.8 µM | [16] 21.1 µM | [17] 23.7 µM
